PubChem BioAssay
A number with no mark means an inactive call. Calls of active or inactive are those of the source.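 Rule for the calls: active = inhibition above the hit cutoff set in the earlier primary screen (cut at about 27% in these data); inactive = the rest.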

Target: Protein phosphatase methylesterase 1 (Homo sapiens) (UniProt Q9Y570)
Assay: PME-1 inhibitor activity retest, confirmation, biochemical, fluorescence polarization, FP-Rh probe, triplicate (AID 2171);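 note: 0% = enzyme with DMSO and 100% = wells lacking PME-1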
Conditions: recombinant PME-1, FP-Rh probe fluorescence polarization; at 5.9 µM; stronger effect = higher value

Chain of Protein phosphatase methylesterase 1 (Homo sapiens) (Q9Y570 whole entry, looked up): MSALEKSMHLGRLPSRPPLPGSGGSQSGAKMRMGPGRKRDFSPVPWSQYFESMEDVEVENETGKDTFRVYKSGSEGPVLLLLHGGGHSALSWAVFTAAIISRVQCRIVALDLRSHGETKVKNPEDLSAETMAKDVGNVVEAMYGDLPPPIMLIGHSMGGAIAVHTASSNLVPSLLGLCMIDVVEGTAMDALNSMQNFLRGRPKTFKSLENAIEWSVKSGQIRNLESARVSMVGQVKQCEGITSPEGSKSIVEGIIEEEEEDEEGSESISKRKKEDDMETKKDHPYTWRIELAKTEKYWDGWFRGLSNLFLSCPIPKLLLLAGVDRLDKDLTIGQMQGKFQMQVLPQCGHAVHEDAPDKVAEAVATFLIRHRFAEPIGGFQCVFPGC

Question: How did the inhibition turn out when `COc1ccc(-c2cc(C(=O)N3CCN(C(=O)c4ccccc4F)CC3)[nH]n2)cc1` was run?
Answer: 21.7%

Question: With `O=Nc1c(O)c2ccccc2c2ccccc12` as the compound, how does the inhibition read?
Answer: 65.8% (active)

Question: `COc1cc(/C=N/NC(=O)[C@H](Cc2c[nH]c3ccccc23)NC(=O)OCC(C)C)cc([N+](=O)[O-])c1O` was tested. Which inhibition did it give?
Answer: 35.9% (active)

Question: How did the inhibition turn out when `CCOc1cccc(/C=N/NC(=S)Nc2cc(S(=O)(=O)N3CCOCC3)ccc2N2CCOCC2)c1O` was run?
Answer: 25.1%

Question: How did the inhibition turn out when `COc1cc(OC)cc(-c2nnc(Nc3nc4c(F)cccc4s3)o2)c1` was run?
Answer: 56.2% (active)

Question: How did the inhibition turn out when `Cc1c(Cl)cccc1Nc1nc(N)nc(CSc2nc3ccccc3s2)n1` was run?
Answer: 25.1%

Question: `O=C(COC(=O)CCCN1C(=O)c2cccc3cccc(c23)C1=O)Nc1ccc(Cl)cc1` was tested. Which inhibition did it give?
Answer: 22.7%

Question: With `Cc1ccc(NCC(O)C(O)C(O)CO)c(N=Nc2ccccc2)c1C` (stereo not given) as the compound, how does the inhibition read?
Answer: 50.7% (active)

Question: For `CCOc1ccc(N=Nc2c(=O)[nH]n3c(=O)c4c([nH]c23)CCCC4)cc1`, which inhibition is on record?
Answer: 24.8%

Question: Which inhibition does the source give for `CCOC(=O)N1CC=C2C(C#N)=C(N)C(C#N)(C#N)[C@H](c3cccs3)C2C1` (stereo not given in full) here?
Answer: 35.2% (active)

Question: For `COc1ccc2nc(-n3c(O)c(C4=c5ccccc5=NC4=O)[nH]c3=S)sc2c1`, which inhibition is on record?
Answer: 45.8% (active)

Question: How did the inhibition turn out when `O=C(c1cccs1)N1CCC(c2nc3c(nnn3Cc3ccccc3Cl)c(=O)[nH]2)CC1` was run?
Answer: 25.4%

Question: `CCN1CCc2c(sc(NC(=O)Nc3ccc(Cl)c(Cl)c3)c2C(N)=O)C1` was tested. Which inhibition did it give?
Answer: 14.2%

Question: How did the inhibition turn out when `Nc1[nH]n(-c2ccccc2)c(=O)c1N=Nc1ccc2c(c1)OCO2` was run?
Answer: 39.8% (active)

Question: `CCCCCCC(=O)N1CCC(c2nc3c(nnn3Cc3ccccc3Cl)c(=O)[nH]2)CC1` was tested. Which inhibition did it give?
Answer: 21.9%

Question: Which inhibition does the source give for `c1ccc2sc(Nc3nc4cc5c(cc4s3)OCO5)nc2c1` here?
Answer: 49.7% (active)

Question: With `O=C(CSc1nnc(SCc2ccccc2Cl)s1)N/N=C/c1c[nH]c2ccccc12` as the compound, how does the inhibition read?
Answer: 19.3%

Question: For `N=c1oc2cc(O)ccc2cc1C(=O)Nc1nc2ccccc2s1`, which inhibition is on record?
Answer: 25.7%

Question: With `Cc1ccc(S(=O)(=O)CCSc2cccc(C(=O)Nc3ccccc3C(=O)O)c2)cc1` as the compound, how does the inhibition read?
Answer: 35.8% (active)

Question: For `COc1ccccc1C(=O)NC(=S)Nc1cccc2cc(O)ccc12`, which inhibition is on record?
Answer: 17%

Question: Which inhibition does the source give for `CCCN(CC(=O)Nc1ccccc1C)C(=O)COC(=O)CSc1ccc([N+](=O)[O-])cc1` here?
Answer: 17.4%

Question: `O=C1NN(c2ccc(Cl)c(Cl)c2)C(=O)/C1=C/c1cccc(OC(=O)c2cccs2)c1` was tested. Which inhibition did it give?
Answer: 8.75%

Question: `O=C(NNc1nc2c(F)cccc2s1)c1cc(=O)c2ccccc2o1` was tested. Which inhibition did it give?
Answer: 58.6% (active)

Question: Which inhibition does the source give for `Cc1cc(N/N=C/c2ccc(O)cc2O)nc(-c2ccccc2O)n1` here?
Answer: 39.8% (active)

Question: Which inhibition does the source give for `COc1ccc(NC(=O)C2CCN(C(=O)c3cccs3)CC2)cc1OC` here?
Answer: 5.2%

Question: `Cc1cc(NC(=O)CSc2nc3ccccc3c(=O)n2C2CCCC2)no1` was tested. Which inhibition did it give?
Answer: 3.59%

Question: Which inhibition does the source give for `N#CCN(CC#N)C(=O)C1c2ccccc2Oc2ccccc21` here?
Answer: 0.3%

Question: Which inhibition does the source give for `CCOc1cc(-c2cc(-c3ccc(N)cc3)nc(N)c2C#N)ccc1O` here?
Answer: 41.5% (active)

Question: How did the inhibition turn out when `CCCCOC(=O)c1ccc(NC(=O)Nc2ccc(OC)c(OC)c2)cc1` was run?
Answer: 14.7%

Question: With `O=C1c2c(O)cccc2Cc2cccc(O)c21` as the compound, how does the inhibition read?
Answer: 23.4%

Question: Which inhibition does the source give for `CSc1ccc(C2Nc3cccc4cccc(c34)N2)cc1` here?
Answer: 36.5% (active)

Question: For `Cc1cc(-c2ccccc2)nc(N/N=C/c2ccc(O)cc2O)n1`, which inhibition is on record?
Answer: 70.4% (active)

Question: `CC(C)(C)c1ccc(NC(=O)C2=CC=CN3CCS(=O)(=O)N=C23)cc1` was tested. Which inhibition did it give?
Answer: 9.34%

Question: Which inhibition does the source give for `COc1ccc(C(=O)c2oc3ccc(OC)cc3c2N)cc1` here?
Answer: 29.6% (active)

Question: With `Nc1nonc1-n1nnc(C(=O)N/N=C/c2c[nH]c3ccccc23)c1-c1ccccc1` as the compound, how does the inhibition read?
Answer: 25.4%

Question: `Nc1nonc1N/N=C/c1c(O)ccc2ccccc12` was tested. Which inhibition did it give?
Answer: 23.6%

Question: With `CCn1c(C)c(/C=N/Nc2nc3ccccc3s2)c2ccccc21` as the compound, how does the inhibition read?
Answer: 16.8%

Question: For `O=C(N/N=C/c1ccc(O)c(O)c1)c1ccc(CSc2cccc3cccnc23)cc1`, which inhibition is on record?
Answer: -3.59%

Question: For `COc1ccc(N=C2NC(=O)S/C2=C\c2ccc(N(C)C)cc2)cc1`, which inhibition is on record?
Answer: 37.2% (active)

Question: For `Cc1ccccc1OCC(=O)NC(=S)Nc1cccc2cc(O)ccc12`, which inhibition is on record?
Answer: 20.7%
